TDP1 cell noCPT: qHTS for Inhibitors of human tyrosyl-DNA phosphodiesterase 1 (TDP1): qHTS in cells in absence of CPT; AID 686978, 2013; Potency, µM (series often up to 46.2 µM), for inactives: at the top dose activity change, negative = growth inhibition, most hits filed as inhibitors; DT40 Tdp1-/- hTDP1 cells, no CPT, ATP luminescence, 48 h; actives 15% (n = 420,000); note: nearly all actives have a fitted effect of over 55% in size
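No-CPT arm: Tdp1-/-;hTDP1 DT40 cells (400/well) plus compounds, incubated ≥48 hr at 37 °C. Readout CellTiter-Glo luminescence.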
KB-3-1 tox: qHTS assay for MDR1-selective chemotherapeutics: Primary screen using the parental adenocarcinoma cell KB-3-1; KB-3-1 viability, CellTiter-Glo ATP luminescence, 72 h; Potency, µM (titrated, usually from 46.1 µM), hits mostly cytotoxic; actives 1.4% (n = 400,000); note: nearly all actives have a fitted effect of over 60% in size
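Parental KB-3-1 adenocarcinoma cells in phenol-red-free DMEM with 10% FBS were pin-treated with compounds at several concentrations, incubated 72 h at 37 °C, and viability read by CellTiter-Glo luminescence; concentration-effect curves were fitted after normalization.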
KB-V1 cytotox: qHTS assay for MDR1-selective chemotherapeutics: Primary screen using the drug-selected MDR subline cells KB-V1. KB-V1 MDR cells viability, CellTiter-Glo, 72 h. Potency, µM (top dose mostly 46.1 µM), most hits filed as cytotoxic. actives 3.4% (n = 400,000); note: nearly all actives have a fitted effect of over 60% in size
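Cytotoxicity via CellTiter-Glo luminescence after 72 h compound exposure at 37 degrees C. Cells: drug-selected KB-V1 line, DMEM phenol-red free plus 10% FBS. Compounds tested at multiple concentrations; normalized data fitted to concentration-effect curves.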
HT1080 IDH1KD tx: qHTS for induction of synthetic lethality in tumor cells producing 2HG: qHTS for the HT-1080-IDH1KD cell line. HT-1080 IDH1 knockdown viability, ATP luminescence, 48 h. Potency, µM (titrated, usually from 46.1 µM), for the others: at the top dose activity, negative = toxicity, usual class: cytotoxic. actives 2% (n = 360,000);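 note: 0% = DMSO wells and -100% = cell-free medium wells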
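HT-1080-IDH1KD cells (IDH1 knocked down), 750/well in RPMI with 5% FBS, treated with compound 48 h at 37 degrees C. Viability by CellTiter-Glo luminescence, normalised to DMSO and no-cell wells; concentration-response curves classed.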
HT1080NT lethal: qHTS for induction of synthetic lethality in tumor cells producing 2HG: qHTS for the HT-1080-NT fibrosarcoma cell line | Potency, µM (highest dose often 46.1 µM), for inactives: at the top dose activity, negative = less viability, hits mostly cytotoxic | actives 1.6% (n = 360,000) | AID 686970, 2013 | HT-1080-NT fibrosarcoma viability, CellTiter-Glo ATP luminescence, 48 h;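 note: NT is the 2HG producing partner of a matched IDH1 knockdown line; 0% = DMSO-treated cells and -100% = media-only wells without cells; nearly all actives have a fitted effect of over 55% in size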
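HT-1080-NT; 750 cells/well; 5% FBS RPMI; 48 h compound, 37 degrees C; CellTiter-Glo luminescence; curve fitting and curve-class assignment.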
TDP1 cell CPT: qHTS for Inhibitors of human tyrosyl-DNA phosphodiesterase 1 (TDP1): qHTS in cells in presence of CPT; chicken DT40 Tdp1-/-;hTDP1 cells + 20 nM CPT, ATP luminescence, 48 h; Potency, µM (highest dose often 46.2 µM), without a hit: at the highest dose activity change, negative = growth inhibition, hits mostly inhibitors; actives 12% (n = 420,000); AID 686979, 2013; note: nearly all actives have a fitted effect of over 55% in size
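Chicken DT40 Tdp1-/- cells complemented with human TDP1, 400 cells/well, exposed to compounds plus 20 nM camptothecin for at least 48 h at 37 C; viability read as ATP content by CellTiter-Glo luminescence.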
* = called active by the depositor; i = inactive; ? = inconclusive; nt = no result shown. A selection: hits, their analogues and other compounds. The true share with any hit is near 19%. Calls come from the whole dose curve; as a rule, active = well fitted curve in the direction sought with a large enough effect; inconclusive = small, poorly fitted or top-dose-only effect, or another doubt; inactive = no such curve, though single readings can be large; an effect the other way counts as inactive or inconclusive. Unless noted, % is set by controls: 0 for no effect and ±100 for the full control effect; potency is the fitted concentration of half-maximal effect.

SMILES	TDP1 cell noCPT	KB-3-1 tox	KB-V1 cytotox	HT1080 IDH1KD tx	HT1080NT lethal	TDP1 cell CPT
CC1=C(C(=O)N(C(C)C)C(C)C)CC(CC(=O)NCc2ccco2)C(=O)N1Cc1ccc(C(C)(C)C)cc1 (configuration not stated)	16µM*	i	i	?	-25%	21µM*
Cc1ccc(SCCNC(=O)c2ccc(C)c([N+](=O)[O-])c2)cc1	-34%	i	23µM*	-4%	8%	?
CCOc1ccc(OCC)c(NC(=O)CN2CCN(c3cc(C)ccc3C)CC2)c1	23µM*	i	?	?	?	21µM*
COc1cc(C2C(=O)N(C3CCCC3)CC(=O)N2Cc2ccco2)ccc1OC(C)C (configuration not stated)	-7%	i	3.7µM*	-1%	9%	0%
O=C(NCC1CCCO1)C1CC(c2ccc(Cl)c(Cl)c2)=NO1 (configuration not stated)	?	i	i	8%	0%	18µM*
COc1c(N)c2ccccc2[nH]c1=O	5%	i	?	22%	5%	24%
CN(C)c1ccc(/C=N/NC(=S)NCc2ccco2)cc1	18µM*	i	i	8%	10%	?
COCCCNc1nc2c(S(=O)(=O)c3ccc(C)c(C)c3)nnn2c2ccc(Cl)cc12	?	i	i	nt	nt	?
Cc1nnc(SCc2nc(-c3ccc(Cl)cc3)no2)n1-c1ccc(F)cc1	26µM*	?	i	nt	nt	?
CC(=O)c1ccc(N2CCN(C(C)C(=O)NC3CCCc4ccccc43)CC2)cc1 (configuration not stated)	?	21µM*	9.2µM*	1%	-9%	?
O=C(CSc1nccn1-c1ccc(F)cc1)Nc1nc2ccccc2s1	-16%	nt	nt	nt	nt	-1%
Cc1cccc(C)c1N(CC(=O)N1CCCC1)S(C)(=O)=O	12%	?	i	13%	16%	7%
O=[N+]([O-])c1ccc(N2CCOCC2)cc1NCc1ccccc1	?	i	i	-17%	-21%	?
O=C(NC1CCCCC1)c1cccc(N2C(=O)CCC2=O)c1	-8%	i	i	4%	12%	-1%
COc1ccccc1-c1cnc2c(c1)C(=O)N([C@@H](C)CO)C[C@@H](C)[C@@H](CN(C)C(C)=O)O2	2%	i	i	4%	2%	-2%
FC(F)Oc1ccc(-c2csc(Cc3nnc4n3CCCCC4)n2)cc1	?	?	i	1%	2%	?
O=C(N/N=C/c1ccc([N+](=O)[O-])o1)c1ccc(O)cc1	2.9µM*	?	?	6.5µM*	5.8µM*	2.9µM*
CCN(CC(=O)NCc1ccc(F)cc1)C(=O)c1cccnc1SC	0%	i	i	12%	-3%	-1%
Cc1cc(C)cc(C(=O)NC(CC(N)=O)c2ccc(NCCN3CCCC3)c([N+](=O)[O-])c2)c1 (configuration not stated)	-22%	i	?	-1%	18%	-2%
COc1cc(OC)cc(C(=O)N2CC(=O)Nc3ccccc32)c1	1.3µM*	?	2.3µM*	?	?	1.5µM*
CCc1ccc(OCC(=O)Nc2ccncc2)c(Br)c1	10µM*	?	9.2µM*	?	?	?
